# Experimental data as given in the supplement of paper PMC12350171.
# Structures can show the parent of a compound that is named as a salt.
# Test system: Haemophilus parainfluenzae
# Experiment: growth AUC normalised to DMSO control (fraction of control); higher = less growth inhibition, active = hit call of the paper
# Conditions: 20 µM;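 active = AUC significantly below DMSO controls by Student t-fit with adjusted P under 0.01; inactive = not significantly reduced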
# Outline: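 Three biological replicates were carried out, with OD578 read hourly for 24 h. Before inoculation at a starting OD578 of 0.01, pathogens were passaged anaerobically twice; plates were pre-reduced mGAM containing 20 μM compound and 1% DMSO, sealed with breathable membranes, and the Haemophilus parainfluenzae medium carried added hemin and NAD. Area under each growth curve was calculated by the trapezoidal rule up to the exponential-to-stationary transition and normalised to DMSO controls on the same plate.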
row,SMILES,growth AUC normalised to DMSO control
1,Cc1cccc(Nc2ccccc2C(=O)O)c1C [Mefenamic acid],0.946 (inactive)
2,CNC(C)CCC=C(C)C (centres undefined) [Isometheptene mucate],0.97 (inactive)
3,CN(C)CC/C=C1/c2ccccc2COc2ccc(CC(=O)O)cc21 [Olopatadine hydrochloride],0.881 (inactive)
4,"Cc1c(O)c(=O)n(-c2ccccc2)n1C [Antipyrine, 4-hydroxy]",0.974 (inactive)
5,CNc1ncnc2c1ncn2[C@@H]1O[C@H](CO)[C@@H](O)[C@H]1O [N6-methyladenosine],1.01 (inactive)
6,NNc1nncc2ccccc12 [Hydralazine hydrochloride],1.03 (inactive)
7,CCC[C@@H]1C[C@@H](C(=O)N[C@@H]([C@H]2O[C@H](SC)[C@H](O)[C@@H](O)[C@H]2O)[C@H](C)Cl)N(C)C1 [Clindamycin hydrochloride],0.0463 (active)
8,CN1C2CCCC1CC(NC(=O)c1nn(C)c3ccccc13)C2 (centres undefined) [Granisetron],1.02 (inactive)
9,N=C(N)NC(=O)Cc1c(Cl)cccc1Cl [Guanfacine hydrochloride],1.01 (inactive)
10,Nc1ccn([C@H]2CC[C@@H](CO)O2)c(=O)n1 [Zalcitabine],1.06 (inactive)
11,NC(=O)N/N=C/c1ccc([N+](=O)[O-])o1 [Nitrofural],0.465 (active)
12,O=C(O)CCC(=O)c1ccc(-c2ccccc2)cc1 [Fenbufen],0.905 (inactive)
13,CCN(CC)CC#CCOC(=O)C(O)(c1ccccc1)C1CCCCC1 (centres undefined) [Oxybutynin chloride],0.952 (inactive)
14,CC1(C)S[C@@H]2[C@H](NC(=O)[C@H](N)c3ccc(O)cc3)C(=O)N2[C@H]1C(=O)O [Amoxicillin],0.0371 (active)
15,N=C(N=C(N)N)N1CCOCC1 [Moroxidine hydrochloride],1 (inactive)
16,CCOc1nc2cccc(C(=O)O)c2n1Cc1ccc(-c2ccccc2-c2nnn[nH]2)cc1 [Candesartan],1.05 (inactive)
17,Cc1c(N(C)C)c(=O)n(-c2ccccc2)n1C [Amidopyrine],1.01 (inactive)
18,O=C1CN(/N=C/c2ccc([N+](=O)[O-])o2)C(=O)N1 [Nitrofurantoin],0.369 (active)
19,Cc1cc2c(s1)Nc1ccccc1N=C2N1CCN(C)CC1 [Olanzapine],1.02 (inactive)
20,C[C@H]1[C@H](NC(=O)/C(=N\OC(C)(C)C(=O)O)c2csc(N)n2)C(=O)N1S(=O)(=O)O [Aztreonam],0.0582 (active)

row,SMILES,growth AUC normalised to DMSO control
1,COc1cc2nc(N3CCN(C(=O)c4ccco4)CC3)nc(N)c2cc1OC [Prazosin hydrochloride],0.981 (inactive)
2,O=C(OCCOCCO)c1ccccc1Nc1cccc(C(F)(F)F)c1 [Etofenamate],0.992 (inactive)
3,CCN1CCN(C(=O)N[C@@H](C(=O)N[C@@H]2C(=O)N3[C@@H]2SC(C)(C)[C@@H]3C(=O)O)c2ccccc2)C(=O)C1=O [Piperacillin sodium salt],0.0495 (active)
4,CCc1c2c(nc3ccc(OC(=O)N4CCC(N5CCCCC5)CC4)cc13)-c1cc3c(c(=O)n1C2)COC(=O)[C@]3(O)CC [Irinotecan hydrochloride trihydrate],1 (inactive)
5,CCn1cc(C(=O)O)c(=O)c2cc(F)c(N3CCN(C)CC3)cc21 [Pefloxacin],0.0557 (active)
6,CCCc1nc2c(C)cc(-c3nc4ccccc4n3C)cc2n1Cc1ccc(-c2ccccc2C(=O)O)cc1 [Telmisartan],1.03 (inactive)
7,CNCCC=C1c2ccccc2CCc2ccccc21 [Nortriptyline hydrochloride],0.966 (inactive)
8,C=CC1=C(C(=O)O)N2C(=O)[C@@H](NC(=O)/C(=N\OCC(=O)O)c3csc(N)n3)[C@H]2SC1 [Cefixime],0.0416 (active)
9,CC1CC(OC(=O)c2ccccc2O)CC(C)(C)C1 (centres undefined) [Homosalate],0.983 (inactive)
10,Cc1c(-c2ccccc2)oc2c(C(=O)OCCN3CCCCC3)cccc2c1=O [Flavoxate hydrochloride],1.2 (inactive)
11,CO[C@H]1C[C@H](O[C@H]2[C@H](C)[C@@H](O[C@@H]3O[C@H](C)C[C@H](N(C)C)[C@H]3OC(C)=O)[C@@H](C)C[C@@]3(CO3)C(=O)[C@H](C)[C@@H](OC(C)=O)[C@@H](C)[C@@H](C)OC(=O)[C@@H]2C)O[C@@H](C)[C@@H]1OC(C)=O [Troleandomycin],0.921 (inactive)
12,COc1ccc(C(Cl)=C(c2ccc(OC)cc2)c2ccc(OC)cc2)cc1 [Chlorotrianisene],0.951 (inactive)
13,Cc1ccc(C(=O)c2ccc(CC(=O)O)n2C)cc1 [Tolmetin sodium salt dihydrate],1.07 (inactive)
14,CC[C@H](C)[C@H]1O[C@]2(C=C[C@@H]1C)C[C@@H]1C[C@@H](C/C=C(\C)[C@@H](O[C@H]3C[C@H](OC)[C@@H](O[C@H]4C[C@H](OC)[C@@H](O)[C@H](C)O4)[C@H](C)O3)[C@@H](C)/C=C/C=C3\CO[C@@H]4[C@H](O)C(C)=C[C@@H](C(=O)O1)[C@]34O)O2.CO[C@H]1C[C@H](O[C@H]2[C@H](C)O[C@@H](O[C@@H]3/C(C)=C/C[C@@H]4C[C@@H](C[C@]5(C=C[C@H](C)[C@@H](C(C)C)O5)O4)OC(=O)[C@@H]4C=C(C)[C@@H](O)[C@H]5OC/C(=C\C=C\[C@@H]3C)[C@]54O)C[C@@H]2OC)O[C@@H](C)[C@@H]1O [Avermectin B1],0.997 (inactive)
15,CC(C)(Oc1ccc(CCNC(=O)c2ccc(Cl)cc2)cc1)C(=O)O [Bezafibrate],0.984 (inactive)
16,CCN(CC)CC(=O)Nc1c(C)cccc1C [Lidocaine hydrochloride],1.02 (inactive)
17,O=C(C1CCCCC1)N1CC(=O)N2CCc3ccccc3C2C1 (centres undefined) [Praziquantel],1.04 (inactive)
18,CCCc1cc(=O)[nH]c(=S)[nH]1 [Propylthiouracil],0.991 (inactive)
19,CC(C)(C)NC[C@@H](O)COc1cccc2c1CCCC2=O [(+) Levobunolol hydrochloride],0.973 (inactive)
